# Assay results: PubChem BioAssay (NCI)
# About 79,000 compounds went through this panel and 15% of them were active in at least one assay; those are over-represented in the sample as a whole. A number with no mark means an inactive call. Active and inactive are the calls of the source. Rule as the data show it: active = growth inhibition above about 70%; inactive = the rest. Where a SMILES comes first, the peptide text is derived from it. The star is where a group is joined. Boc = CC(C)(C)OC(=O)*; OSu = O=C1CCC(=O)N1O*
# What was measured:
# [1] = NCI Yeast Anticancer Drug Screen. Data for the rad50 strain (AID 155);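 also: 0% = growth of vehicle-only cultures of the same strain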; settings: S. cerevisiae rad50 strain growth inhibition; at 50.0 µM; stronger effect = higher value
# Method in brief: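 Compounds were tested on a yeast strain with an engineered DNA damage repair alteration; the reported value is growth inhibition normalised to vehicle treatment.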
# [2] = NCI Yeast Anticancer Drug Screen. Data for the mec2-1 strain (AID 157); settings: S. cerevisiae mec2-1 strain, at 50.0 µM, stronger effect = higher value
# Method in brief: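 Vehicle-treated cultures served as reference for growth inhibition of compound-exposed mec2-1 yeast.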
# [3] = NCI Yeast Anticancer Drug Screen. Data for the sgs1 mgt1 strain (AID 161);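 also: 0% = growth of cultures given vehicle only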; settings: S. cerevisiae sgs1 mgt1 strain, at 50.0 µM, stronger effect = higher value
# Method in brief: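 Inhibition of yeast growth, normalised to vehicle-treated controls, is reported for a strain bearing genetic alterations in DNA damage repair.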
# [4] = NCI Yeast Anticancer Drug Screen. Data for the cln2 rad14 strain (AID 165);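 also: 0% = growth equal to vehicle treated cultures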; settings: S. cerevisiae cln2 rad14 strain, at 50.0 µM, stronger effect = higher value
# Method in brief: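 Each compound was tested on cln2 rad14 yeast. Inhibition of growth was calculated against vehicle-exposed controls.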
# [5] = NCI Yeast Anticancer Drug Screen. Data for the bub3 strain (AID 167); settings: S. cerevisiae bub3 mutant strain, at 50.0 µM, stronger effect = higher value
# Method in brief: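 Growth of a checkpoint-deficient yeast mutant is measured after compound exposure. Values represent inhibition relative to vehicle.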
# [6] = NCI Yeast Anticancer Drug Screen. Data for the mlh1 rad18 strain (AID 175); settings: S. cerevisiae mlh1 rad18 strain growth inhibition; at 50.0 µM; stronger effect = higher value
# Method in brief: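 Vehicle-treated cultures served as the reference for growth inhibition in a yeast strain carrying DNA damage repair alterations exposed to each compound.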
SMILES,growth inhibition [1],growth inhibition [2],growth inhibition [3],growth inhibition [4],growth inhibition [5],growth inhibition [6]
CC(C)(C)OC(=O)N(CCCCN(CCCNC(=O)C(F)(F)F)C(=O)OC(C)(C)C)CCCNC(=O)C(F)(F)F,-14.9%,4.75%,-14.3%,3.15%,4.6%,-32%
CC[N+](C)(CC)CCNc1cc2c(c3c(=O)c4ccccc4sc13)CCCC2,99.2% (active),99.7% (active),99.1% (active),99.2% (active),99% (active),99% (active)
O=C1c2ccccc2C(=O)N1Nc1ccccc1,6.6%,3.2%,7.45%,-8.1%,3.1%,16.5%
Nc1ccc(C(=O)Nc2ccccn2)cc1,-9.1%,-9.55%,-13.4%,-27.6%,3.1%,-2.55%
O=C(C[n+]1ccccc1)c1ccccc1,1.75%,-4.4%,-2.4%,-18.5%,9.45%,30.7%
C=CC[N+](CCO)(CCO)CCCCCCCCCCCCCCCCCC,98.4% (active),99% (active),99.2% (active),96.1% (active),98.5% (active),97.8% (active)
C=C1C(=O)N2CCc3c([nH]c4ccccc34)[C@H]2C[C@@H]1CO,5.4%,2.4%,4.2%,5%,7.05%,10.8%
CC(C)c1cc(C(C)C)c(S(=O)(=O)N/N=C2\CC3CCC2(C)C3(C)C)c(C(C)C)c1 (stereo unspecified),-8.7%,-16.9%,-13.3%,-4.35%,-54.5%,0.65%
C=CCOCC(CCl)OC(=O)C(C)C (stereo unspecified),-4.95%,-11.8%,-13.3%,-9.9%,0.7%,-20.2%
Cc1cccc(-n2c(CC#N)n[nH]c2=S)c1,21%,-21.8%,-0.4%,3.15%,5.2%,5.45%
O=C1c2ccccc2C(=O)c2c1ccc1c2N=C(c2ccc(Br)cc2)CC(c2cccc3ccccc23)N1 (stereo unspecified),-22.1%,11.6%,17.9%,10.2%,9.95%,-11.6%
COc1ccc(CC(NC(=O)OCc2ccccc2)C(=O)NC2C(CO)OC(n3cnc4c(N)ncnc43)C2O)cc1 (stereo unspecified),25.8%,-6%,10.2%,2.15%,-0.75%,-1.75%
C(=C/c1ccc(/C=C/C=C\c2ccccc2)cc1)/C=C/c1ccccc1,-4.1%,-2.25%,13.8%,-50.6%,-2.1%,-12.2%
O=C1C=C/C(=N/c2ccc(O)o2)c2ccccc21,36.8%,52.3%,20.1%,8.4%,17.8%,60%
COc1csn[n+]1-c1ccc(C)cc1,7.7%,3.65%,9.45%,7.5%,14.8%,9.65%
Cc1ccccc1N(CCC#N)C1=NN(C(=O)CC(=O)Nc2ccccc2)C(c2ccccc2)C1 (stereo unspecified),3%,1%,12.1%,11.7%,0.85%,-7.2%
O=Cc1ccc(N2OC(c3ccc([N+](=O)[O-])cc3)C(c3ccc([N+](=O)[O-])cc3)C2c2ccc([N+](=O)[O-])cc2)cc1 (stereo unspecified),13.2%,-1.75%,14.7%,25.4%,0.95%,28.9%
O=C1CCC2=C3C4CCCC5OC6CC(=O)CCC6=C(C6CCCC(OC2C1)C36)C54 (stereo unspecified),5.5%,-2.15%,6.55%,11.2%,25.6%,17.4%
C=CC1=C(C)C2=NC1=CC1=NC(=CC3=C(C)C4=C(O)[C@H](C(=O)OC)C(=C5NC(=C2)[C@@H](C)[C@@H]5CCC(=O)O)C4=N3)C(CC)=C1C,1.65%,8.1%,31.2%,28.1%,21.1%,5.9%
Cc1cc(=O)[nH]c(N/N=C/c2ccco2)n1,-20.8%,-48.8%,-16.8%,6.75%,-33.8%,-15.3%
O=CC(Cc1ccccc1)C(=O)CCc1ccccc1.[Cu+2] (stereo unspecified),40.1%,13.9%,4.95%,-48.6%,0.4%,2.55%

SMILES,growth inhibition [1],growth inhibition [2],growth inhibition [3],growth inhibition [4],growth inhibition [5],growth inhibition [6]
CC(C)(C)OC(=O)NC(Cc1ccc(O)cc1)C(=O)NC(CCCCN)C(=O)NC(Cc1ccc(O)cc1)C(=O)NC(CCCCN)C(=O)ON1C(=O)CCC1=O (stereo unspecified) (Boc-YKYK-OSu; configuration not given here),-12.2%,-15.5%,-6.7%,29.1%,-2.8%,4.45%
OCCCCCCOc1ccc(-c2cc(-c3ccccn3)nc(-c3ccccn3)c2)cc1,52%,67.5%,68.9%,64.9%,70.5% (active),65.5%
Cc1cc(Cl)ccc1NC(=O)CCCC(=O)C1CCC/C1=N\NC(=O)CC#N (stereo unspecified),-33.2%,9.7%,-7.25%,8.95%,5.7%,-12.3%
COc1cc2c(c(O)c1C)C(=O)CC(c1ccccc1)O2 (stereo unspecified),15.4%,-46.3%,16%,2.15%,-4.25%,11.7%
CCNCC(=O)Nc1ccc(C(=O)OC)cc1,-8%,-29.4%,-9.9%,-20%,1.45%,-28.9%
CN1C(=O)NC(=O)C1(C)C=O (stereo unspecified),2.8%,0.9%,-2.7%,5.95%,10.9%,-12.1%
C=CCNC(=O)N(CCC)CCCC(NC(C)=O)C(=O)NCc1ccccc1 (stereo unspecified),-9.75%,-27.5%,-14.8%,10.4%,-17.1%,-9.7%
CC(=O)C1=C(C)C2CC3(C)CC(C2(C)C1)C3(C)C (stereo unspecified),8.45%,-17.1%,-0.95%,10.6%,-9.75%,-6%
CCc1c(C)[nH]c2c1C(=O)CCC2,15.6%,-4.65%,38.1%,18.1%,24.9%,46.9%
CCC(=O)Nc1cc([N+](=O)[O-])cc([N+](=O)[O-])c1,8.1%,-7.3%,-13.3%,-32.5%,-36.9%,-23.6%
CC1(c2ccccc2)CCC(=O)NC1 (stereo unspecified),-0.15%,-37.5%,-2.1%,8.45%,-7.25%,11.6%
CC(=O)OC1CCC2=C3CCC4(C)C(=O)CCC4C3C(O)C2(C)C1 (stereo unspecified),0.05%,-2%,-5.3%,-5.2%,-14.3%,-9.5%
COC1=C(c2ccccc2)P(=O)(Cc2ccccc2)C(C)C1 (stereo unspecified),-6.95%,12.2%,24.6%,-9.1%,48.3%,1.9%
CCCCCOC(=O)c1cccnc1,-8.75%,-16.1%,-15%,-0.2%,0.7%,-1.5%
CC(C)OP(=O)(OC(C)C)c1ccc2c(c1)OCCOCCOCCOCCO2,-2.9%,-11.3%,9.2%,4.2%,-0.15%,21.4%
CCOC(=O)COc1ccc(Cl)cc1CCl,3.2%,6.4%,-10.4%,-10.9%,21.9%,1.65%
COC1OC(C(C)O)C2OC(C)(C)OC12 (stereo unspecified),40.5%,29.1%,32.2%,1.5%,18.9%,13.3%
Br/C=C\Br,-2.85%,0.15%,-7.45%,28.6%,-12.8%,5.35%
COC(C)CCOC(=O)c1cccc(C)c1 (stereo unspecified),9%,-6.8%,3.8%,-24%,24.8%,1.9%
Nc1cc(=O)[nH]c(N)n1,10.2%,-23.9%,-19.6%,-83.9%,-5%,-21.9%
